Shiga inhibitor – A qHTS for Small Molecule Inhibitors of Shiga Toxin; Vero cells, Shiga toxin protein synthesis inhibition reporter; inhibition, % at 38.7 µM; 290,000 tested, 9.2% active; AID 2315, 2010; in the data active = inhibition mostly above about 28%, no sharp cut-off; inactive = mostly below about 43%; also: 0% is about no effect
Pf growth 48h – Primary qHTS for delayed death inhibitors of the malarial parasite plastid, 48 hour incubation. P. falciparum luciferase growth in erythrocytes, 48 h. Potency, µM (doses to about 28.7 µM), without a hit: at the highest dose activity change, negative = inhibition, usual class: inhibitors. 310,000 tested, 5.9% active; also: potency is read from the fitted curve at half-maximal effect; % is scaled to controls: 0 for no effect and ±100 for the full control effect
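Firefly luciferase activity from engineered P. falciparum reports growth; inhibitors lower the luminescent signal. Cultures contained 2% hematocrit erythrocytes at 0.1% final parasitemia.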
Pf growth 96h – Primary qHTS for delayed death inhibitors of the malarial parasite plastid, 96 hour incubation; Potency, µM (highest dose often 28.7 µM), for the others: top-dose activity change, negative = inhibition, actives largely listed as inhibitors; P. falciparum luciferase reporter growth, 96 h; 320,000 tested, 6.9% active; also: potency is read from the fitted curve at half-maximal effect; % is scaled to controls: 0 for no effect and ±100 for the full control effect
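Luminescence readout: decreased luciferase signal marks inhibited growth of reporter-expressing P. falciparum in infected red cells (2% hematocrit, 0.05% parasitemia final), exposed to compound two generations (96 h, 37 C, 5% CO2).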
Cycloheximide cs – Cycloheximide Counterscreen for Small Molecule Inhibitors of Shiga Toxin; max response, %; 300,000 tested, 12% active; cell reporter, cycloheximide protein synthesis inhibition counterscreen; AID 2314, 2010; in the data active = max response mostly above about 13%, no sharp cut-off; inactive = mostly below about 14%; also: read at 38.3 µM for the half of the compounds with a filed dose; 0% is about no effect
* marks the source's active call; other numbers are inactive results; i = inactive; ? = inconclusive; / = not tested or not shown. An excerpt weighted towards active compounds, which were near 21% of everything screened. Unless noted, calls follow the shape of the dose curve; as a rule, active = well fitted inhibition curve with a large enough effect; inconclusive = small, poorly fitted or top-dose-only effect, or another doubt; inactive = no such curve, though single readings can be large or run the other way.

SMILES	Shiga inhibitor	Pf growth 48h	Pf growth 96h	Cycloheximide cs
COc1cc(C(=O)Nc2ccc(C)c(S(=O)(=O)N(C)C)c2)ccc1OCC(=O)N1CCOCC1	/	-14%	14%	/
Cc1cccc2c1N(N=O)CCC2	11	41%	32%	-1
O=C(NCc1ccc(Cl)cc1)Nc1ccc(F)cc1	29	23%	?	49*
Cc1ccc(NC(=O)C2CC(O)CN2C(=O)OCc2ccccc2)cc1C (stereo not given)	-5	?	?	1
N#CCCN1CCN(C2=NC(=O)C(=C3CCCCC3)S2)CC1	61	0%	2.6µM*	35*
O=C(O/N=C(/c1ccccc1)c1ccncc1)c1ccc(F)cc1	-4	?	23%	-7
Cc1nnc2sc(SCc3ccc(Cl)cc3)nn2c1=O	-9	?	1µM*	-5
CCOC(=O)c1[nH]c(C)c(/C(O)=C2\C(=O)C(=O)N(CCCN3CCOCC3)C2c2cccs2)c1C (stereo not given)	57	24%	?	19*
CCOC(=O)c1c(C)[nH]c(C)c1S(=O)(=O)N(C)CC(=O)Nc1ccccc1OC	4	10µM*	?	0
CCOC(=O)CSC1=C(C#N)C(c2ccccc2Cl)C(C(=O)OC)C(=O)N1 (stereo not given)	-16	-4%	?	10
Clc1ccc2oc(-c3ccccc3)nc2c1	107*	173%	98%	46*
O=C(CCC1CCCC1)NCCCNC(=O)CCC1CCCC1	-1	?	8%	1
COc1ccccc1N1CCN(C(=O)C2CCC(CNS(=O)(=O)c3ccc(NC(C)=O)cc3)CC2)CC1 (stereo not given)	-4	?	?	-1
Cc1cc(Oc2ccc(N)cn2)ccc1Cl	35	24%	3%	13
COc1ccc2[nH]c(=O)c(CN(Cc3cccnc3)C(=S)NCC3CCCO3)cc2c1 (stereo not given)	-8	0%	?	1
O=C(Nc1ccc(Cl)cc1C(F)(F)F)c1ccccc1Cl	38	17%	?	13*
N/C(=N\OC(=O)c1ccc(Cl)cc1[N+](=O)[O-])c1ccccn1	118*	-29%	-45%	48*
COc1cc(C(=S)N2CCOCC2)cc(OC)c1OS(=O)(=O)c1ccc(NC(C)=O)cc1	-16	0%	13µM*	-4
O=C1CC2(CCCCC2)Oc2ccc(O)cc21	-11	-24%	4.1µM*	-3
C/C(=N\NC(=O)c1cccc(S(=O)(=O)N2CCCC2)c1)c1ccc(OCC(=O)N(C)C)cc1	/	-4%	-15%	/
O=C(Nc1ccn(-c2ccccc2)n1)c1ccc(S(=O)(=O)N2CCCCCC2)cc1	11	1µM*	?	-3
COc1cc(SC)ccc1C(=O)NC1CCCCC1	51	-6%	35%	36*
COc1cccc(CN2CCCC(CNC(=O)c3ccc(F)cc3)C2)c1OC (stereo not given)	-35	-11%	-4%	-1
O=C(OC1CCOC1=O)C1CCN(S(=O)(=O)c2ccc(Cl)c(C(F)(F)F)c2)CC1 (stereo not given)	/	-4%	16%	/
O=c1cc(O)sc2ccccc12	10	13%	58%	3
SMILES	Shiga inhibitor	Pf growth 48h	Pf growth 96h	Cycloheximide cs
O=C(Cn1cncn1)N/N=C/c1ccccc1O	34	-20%	13%	9.9*
CCc1cc(C(=O)Nc2ccc(OC)nc2)sc1C	/	39%	-10%	/
Cc1cccc(-c2noc(CSc3ccccc3)n2)c1	67*	128%	54%	44*
CCOc1ccc(NC(=O)c2ccc(NC(=O)Cc3n[nH]c(=O)c4ccccc34)cc2)cc1	11	-35%	-25%	10
COc1ccccc1OCC(O)Cn1c(=N)n(Cc2ccccc2)c2ccccc21 (stereo not given)	-14	9.3µM*	?	-7
O=C(CCCNC(=O)c1ccc(Cl)cc1)Nc1ccc(F)c(S(=O)(=O)N2CCOCC2)c1	/	?	-27%	/
CC1=CC(C)(C)N(C(=O)CSc2nnc(C)s2)c2ccc(C)cc21	-14	-15%	?	-3
COc1ccc(C(C(=O)Nc2ccc(C(C)C)cc2)N(Cc2ccco2)C(=O)CC2NC(=O)NC2=O)cc1 (stereo not given)	-4	1.5µM*	?	8
CCOC(=O)CC1(NC(=O)c2cc(COc3cccc(OC)c3)on2)CCCCC1	34	?	8%	14
CCC(C)c1ccc(NC(=O)C2CCCN(c3ncccn3)C2)cc1 (stereo not given)	50*	-8%	8%	33*
O=C(CSc1nnc2c(Cl)cc(C(F)(F)F)cn12)NCc1ccc(F)cc1	21	?	8.3µM*	4
COc1ccc(C(=O)Nc2ccc(NC(=O)c3ccco3)c(Cl)c2)cc1OC	19	-8%	-22%	-4
CN1C(=O)/C(=C\c2ccc(N(C)C)cc2)OC1=S	1	30%	0%	12*
COc1ccc(NS(=O)(=O)c2cc3c4c(c2)C(C)C(=O)N4CCC3)cc1 (stereo not given)	-5	-13%	7%	6
CC1(C)Cc2c(cnn2-c2ccccc2)C(NC(=O)CCN2CCCC2=O)C1 (stereo not given)	-4	10%	15µM*	10
CCNc1sc(C(=O)OCC)c(N)c1C#N	-9	12%	18%	5
O=c1oc2ccc(Cl)cc2nc1/C=C(\O)c1ccco1	41*	?	15µM*	25*
COc1cc(OC)cc(C(=O)Nc2nnc(NC(=S)Nc3ccccc3)s2)c1	-15	34%	10%	11
COc1ccc(OC)c(/C=N/NC(=O)c2[nH]ncc2Br)c1	72*	45%	54%	43*
CN(C)C1(CNC(=O)C2CCN(S(=O)(=O)c3ccccc3C(F)(F)F)CC2)CCCCC1	-13	?	?	-4
O=C1CC(N2CCCc3ccccc32)C(=O)N1c1ccccc1 (stereo not given)	-9	16%	12µM*	-5
NC(=O)c1ccccc1N/C=C/C(=O)c1ccc(Cl)cc1Cl	72*	i	201%	33*
O=C(O)Cc1sc(Nc2cccc3ccccc23)nc1-c1ccc(F)cc1	6	-5%	12%	7
CCCCc1ccc(S(=O)(=O)NCCCN2CCCC2=O)cc1	-2	23%	-5%	-3
CC(C)CCN(CCC(C)C)CC(O)Cn1c2ccccc2c(=O)c2ccccc21 (stereo not given)	-12	1.7µM*	?	-4
C#CCNc1c2c(nc3nnnn13)CCCC2	2	23%	?	11
O=C(O)C1CC=CCC1C(=O)N1CC=C(c2ccccc2)CC1 (stereo not given)	44*	22%	1%	29*
COc1ccc(C(=O)/C=C/Nc2ccccn2)c(OC)c1	57*	432%	378%	52*
Cc1cc(OC(=O)c2cccc(Cl)c2)c([N+](=O)[O-])c(=O)[nH]1	12	-8%	-15%	12
CC1(C)NC(=O)N(CCCSc2ccc(Cl)cc2)C1=O	15	-14%	36%	12

Source: PubChem
